Results: PubChem BioAssay (NCI)
Compounds without any hit were thinned out: in the full panel of roughly 83,000, 20% have a hit.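 Treatment: one concentration, 48 hours, 96-well format. Scoring: percent growth, with anything below 10 considered active.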 Calls of active or inactive are those of the source.

Each molecule was assayed on IGROV1 ovarian (assay: NCI-60 one-dose screen, 48 h (100 = growth as untreated, 0 = no growth, -100 = all killed)). Details: 10 µM unless noted.
Experimental: Growth inhibition of the IGROV1 human tumor cell line is measured as a screen for anti-cancer activity. Cells are grown in 96 well plates and exposed to the test compound for 48 hours. Compounds are tested at a single concentration, which is 10^-5 M for most compounds. The reported endpoint is percent growth (GI% or GIPRCNT), where numbers from 0 - 100% represent growth inhibition, and numbers from -100% - 0 represent cell death. For example, a value of 40 represents 60% growth inhibition. A value of 0 means no net growth occurred over the course of the experiment. A value of -40 indicates 40% of cells at the beginning of the experiment died by the end of the experiment. A value of -100 means all cells are dead at the end of the experiment.
NCI-60 Human Tumor Cell Lines Screen was performed using the standard one-dose NCI protocol, which is described in more detail at https://dtp.cancer.gov/discovery_development/nci-60/default.htm.
Compounds with GIPRCNT values below 10 were considered active. Activity score was based on GIPRCNT using the following formula: […]
Score is 0 for GIPRCNT values of 100 or above, 50 for GIPRCNT values of 0, and 100 for GIPRCNT values of -100.

Structure (SMILES) | growth
Cn1cc(-c2ccc(F)c(C(F)(F)F)c2)nc1C1CCN(c2ncnc3[nH]ncc23)CC1 | 55.2% (inactive)
CNC(=O)c1cc(Oc2ccc(NC(=O)Nc3cc(C(C)(C)C)nn3-c3ccc4ncccc4c3)c(F)c2)ccn1 | -20.2% (active)
CC(C)[C@@H]1CC[C@]2(CO2)[C@@H]2C(=O)OCC(C(=O)O)=C[C@H]21 | 5.4% (active)
Clc1ccc2c(NCCCNCc3ccc4c(c3)OCO4)ccnc2c1 | 57.3% (inactive)
CCc1nc2cc(/C=C/C(=O)NO)ccc2c(=O)n1CCc1ccc(OC)cc1 | 40.9% (inactive)
Cc1cc(O)c2c(c1)C1OC(=O)CCCCCN1C1=C2C(=O)c2cccc(OC3CC(O)C(O)C(C)O3)c2C1=O (stereo not given) | 96.4% (inactive)
CO/C=C/C(=O)c1cc2cnc3c(=N)cc(NC(=O)C(C)C)c([nH]1)c23 | -40% (active)
Cc1nc(-c2cn3c(n2)-c2ccc(-c4cnn(C(C)(C)C(N)=O)c4)cc2OCC3)n(C(C)C)n1 | -10.7% (active)
CN(C)C/C=C/C(=O)Nc1cc2c(Nc3ccc(F)c(Cl)c3)ncnc2cc1O[C@H]1CCOC1 | -27.1% (active)
N[C@@H]1CCCN(c2c(/C=C3\SC(=O)NC3=O)cccc2-c2ccccc2)C1 | 66.7% (inactive)
Nc1c(C(=O)c2ccccc2)sc2nc(-c3cccs3)cc(-c3cccs3)c12 | 66.3% (inactive)
COc1ccc(-c2cc3c(C)nc(N)nc3n(C3CCC(OCCO)CC3)c2=O)cn1 (stereo not given) | -36.9% (active)
Cc1oc2c(C(=O)N/N=C\c3ccc(O)cc3O)c[nH]c2c1C | 24.1% (inactive)
CO[C@H]1C[C@@H]2CC[C@@H](C)[C@@](O)(O2)C(=O)C(=O)N2CCCC[C@H]2C(=O)O[C@H]([C@H](C)C[C@@H]2CC[C@@H](OP(C)(C)=O)[C@H](OC)C2)CC(=O)[C@H](C)/C=C(\C)[C@@H](O)[C@@H](OC)C(=O)[C@H](C)C[C@H](C)\C=C/C=C/C=C/1C | 24.4% (inactive)
COC(=O)C1=C(C(=O)OC)C23C=C(C)C1C2=C(C)C1(CC1)[C@@](C)(O)C3=O (stereo not given in full) | 3.08% (active)
C[C@@H](NC(=O)c1ncnc(N)c1Cl)c1ncc(C(=O)Nc2cc(C(F)(F)F)c(Cl)cn2)s1 | 63.5% (inactive)
CN1CC[C@@H](c2c(O)cc(O)c3c(=O)cc(-c4ccccc4Cl)oc23)[C@@H]1CO | 6.42% (active)
COc1ccc(S(=O)(=O)N(C(C)=O)c2ccccc2/C=C/c2cc[n+]([O-])cc2)cc1 | 24.5% (inactive)
CO[C@@H](C(=O)N1Cc2[nH]nc(NC(=O)c3ccc(N4CCN(C)CC4)cc3)c2C1)c1ccccc1 | -16.1% (active)
COc1cnc2c(c1)C(=O)c1c-2n(CCCN2CCOCC2)c(=O)c2cc(Cl)ccc12 | 43.2% (inactive)

Structure (SMILES) | growth
CCCCN1CCCC[C@@H]1C(=O)N[C@H](C(=O)N(C)[C@H](CCc1nc(C(=O)N[C@@H](Cc2ccccc2)C[C@H](C)C(=O)OC)cs1)C(C)C)C(C)C | 50.3% (inactive)
COC(=O)[C@]12CC[C@@H](C)[C@H](C)[C@@H]1C1=CC[C@@H]3[C@@]4(C)C[C@@H](OC(=O)/C=C/c5ccccc5)[C@H](O)[C@@](C)(CO)[C@@H]4[C@H](O)C[C@@]3(C)[C@]1(C)CC2 | 31.2% (inactive)
CCCC(=O)OCC1OC(n2cnc3c(=S)nc(N)[nH]c32)C(OC(=O)CCC)C1OC(=O)CCC (stereo not given) | 51% (inactive)
COc1ccc2c(c1OC)C(=O)O[C@@H]2[C@H]1c2c(c(C#CC#Cc3ccc(F)c(F)c3)c3c(c2OC)OCO3)CCN1C | 90.1% (inactive)
Cc1cc(Nc2nc(N[C@@H](C)c3ncc(F)cn3)ncc2Cl)n[nH]1 | 45% (inactive)
C[C@H](NC(=O)c1c(N)nn2cccnc12)c1cc2cccc(C#Cc3cnn(C)c3)c2c(=O)n1-c1ccccc1 | -22.7% (active)
C=CCN1C(=O)c2cccc3c(-c4ccc5c(c4)ncn5C4CCCCC4)ccc(c23)C1=O | 67.1% (inactive)
Cn1cnc2c(F)c(Nc3ccc(Br)cc3F)c(C(=O)NOCCO)cc21 | 27.6% (inactive)
COc1cc(C2CC(c3ccc(Cl)cc3)=NN2c2ccc(Cl)cc2)cc(OC)c1OC (stereo not given) | 94.8% (inactive)
CC1CCC(n2cnc3c(Cl)ncnc32)O1 (stereo not given) | 61.7% (inactive)
Cc1cccc(Cl)c1NC(=O)c1cnc(Nc2cc(N3CCOCC3)cc(N3CCOCC3)c2)s1 | -51.7% (active)
CCCCCCCCCNCCCCCCCCC | 50.8% (inactive)
CC12O[C@H](C[C@@H](OC(=O)CCC(=O)O)[C@H]1O)n1c3ccccc3c3c4c(c5c6ccccc6n2c5c31)C(=O)NC4=O | 20.4% (inactive)
Nc1nc(N)c2cc(CNc3ccc(C(=O)NC(CC(=O)O)C(=O)O)cc3)ccc2n1 (stereo not given) | 38.7% (inactive)
NC(=O)c1c(OCc2c(F)cc(Br)cc2F)nsc1NC(=O)NCCCCN1CCCC1 | -32.4% (active)
[2H]C1([2H])[C@H](C)O[C@H](C)C([2H])([2H])N1c1ccc(NC(=O)c2cccc(-c3ccc(OC(F)(F)F)cc3)c2C)cn1 | 65.2% (inactive)
CCN1/C(=C/C=C/c2n(-c3ccccc3)c3ccc(-c4nc5ccccc5s4)cc3[n+]2CC)N(c2ccccc2)c2ccc(-c3nc4ccccc4s3)cc21 | 14% (inactive)
CCc1nc2ccc(Cc3ccc(C(=O)NO)cc3)cc2c(=O)n1CCc1ccccc1 | -56.7% (active)
COc1ccc(/C(C)=C(\c2ccc(Cl)cc2)c2ccc(OCCN3CCCCCC3)cc2)cc1 | 67.1% (inactive)
Cc1ccccc1N1C(c2ccccc2)=NNC12C=CC(=O)C=C2Cl (stereo not given) | 100% (inactive)
